Records with an inconclusive call do not appear. The source made the active and inactive calls. Calls come from the whole dose curve; as a rule, active = well fitted inhibition curve with a large enough effect; inconclusive = small, poorly fitted or top-dose-only effect; inactive = flat fitted curve, though single readings scatter.
Target: Calcium and integrin-binding protein 1 (Homo sapiens) (UniProt Q99828)
Experiment: Primary qHTS for Identification of Calcium Integrin Binding Protein 1 (CIB1) Competitor (AID 1508620);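 for activity change, negative = inhibition: GST tagged CIB1 binding a fluorescein labelled alphaIIb integrin peptide tracer; top concentration of the series differs between compounds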
Conditions: CIB1-GST / FITC-alphaIIb peptide fluorescence polarization; series mostly up to 57.7 µM; activity change, negative = inhibition: at the top concentration
Summary of the method: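 CIB1-GST (1 uM final) and compound incubated 15 min at room temperature before adding FITC-alphaIIb peptide tracer (100 nM final). Competition for binding read by fluorescence polarization (ex 480, em 540) after another 15 min at room temperature.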
% is set by controls: 0 for no effect and ±100 for the full control effect; potency is the fitted concentration of half-maximal effect.

Sequence of Calcium and integrin-binding protein 1 (Homo sapiens) (Q99828 whole entry, looked up): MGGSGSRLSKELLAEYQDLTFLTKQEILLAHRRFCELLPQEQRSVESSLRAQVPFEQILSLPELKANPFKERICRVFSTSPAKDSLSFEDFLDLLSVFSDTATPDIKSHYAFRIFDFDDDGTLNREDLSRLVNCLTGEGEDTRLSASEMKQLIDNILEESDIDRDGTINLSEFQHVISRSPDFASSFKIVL

Structure (SMILES)	activity change, negative = inhibition	Potency
CC(=O)OCC(=O)O[C@@H]1[C@H]2[C@@H](OC(=O)c3ccccc3)[C@@H](C)C[C@]2(O)[C@H](OC(C)=O)C2(C)[C@H]3CC(C)(C)C(=O)[C@@H]3CC1(OC(C)=O)[C@@H]2OC(C)=O (stereo not given in full)	-3.47% [at 30.2 µM] (inactive)	
CC(NC(=O)CC(=O)O)c1nc2ccccc2c(=O)[nH]1 (stereo not given)		28.2 µM (active)
CC1(C)O[C@@]2(C)CC[C@@H]1C[C@@H]2OC1OC(CO)C(O)C(O)C1O (stereo not given in full)	-1.66% (inactive)	
c1nc(NC2CCCCCC2)c2cc(CNC[C@H]3CCCO3)sc2n1	0.108% [at 114 µM] (inactive)	
NCc1c[nH]c(=S)n1C1CCc2c(F)cc(F)cc2C1 (stereo not given)	1.33% [at 114 µM] (inactive)	
COC1CCCC/C(C)=C/C2C=C(C)C(C)C3C(CC(C)C)NC(=O)C23C(=O)C1 (stereo not given)	-2.13% (inactive)	
C[C@@H]1CC[C@H]2C(C)(C)[C@H](O)[C@H](O)C[C@]2(C)[C@@]12Cc1c(O)cc3c(c1O2)CNC3=O	1.45% (inactive)	
CCOC(=O)c1ccnc(CNCC(=O)N(CC)CCN(C)C)c1	-10.4% [at 114 µM] (inactive)	
C[C@H]1[C@H](C)CC[C@]2(C(=O)O)CC[C@]3(C)C(=CC[C@@H]4[C@@]5(C)C[C@@H](O)[C@H](O)[C@@](C)(CO)[C@@H]5CC[C@]43C)[C@H]12	4.72% [at 114 µM] (inactive)	
CC[C@H]1OC(=O)[C@H](C)[C@@H](OC2C[C@@](C)(OC)[C@@H](O)[C@H](C)O2)[C@H](C)[C@@H](OC2O[C@H](C)C[C@H](NC)[C@H]2O)[C@](C)(O)C[C@@H](C)CN(C)[C@H](C)[C@@H](O)[C@]1(C)O (stereo not given in full)	1.68% [at 114 µM] (inactive)	
COC1(CC(C)C)NC(=O)C(O)(Cc2ccccc2)NC1=O (stereo not given)	1.37% (inactive)	
CC1=C2C3OC(=O)C(C)C3(O)CCC2(C)CCC1=O (stereo not given)	-2.64% [at 114 µM] (inactive)	
CN1C(=O)c2ccccc2-n2c(nc3ccccc3c2=O)[C@@]12O[C@H]2c1ccccc1	-7.65% (inactive)	
CC(c1c[nH]c2ccccc12)C(O)C(=O)O (stereo not given)	1.62% [at 114 µM] (inactive)	
CC(=O)OC[C@@]12[C@@H](OC(C)=O)C[C@@H](C)[C@](C)([C@@H]3C[C@H]4C=CO[C@H]4O3)[C@H]1CCC[C@]21CO1	2.02% (inactive)	
C=C1[C@H]2CC[C@]3(O)[C@@](CC[C@@H]4[C@](C)(C(=O)O)CCC[C@]43C)(C2)[C@H]1OC(=O)/C(C)=C\C	0.2% (inactive)	
CC1(C)CC[C@]2(C(=O)O)CC[C@]3(C)C(=CCC4[C@@]5(C)C[C@@H](O)[C@H](O)C(C)(C)C5CC[C@]43C)[C@@H]2[C@@H]1O (stereo not given in full)	-0.811% (inactive)	
COc1cc(/C=C/C(=O)OC(C)(C)C(OC2OC(CO)C(O)C(O)C2O)C(=O)OCc2ccc(OC3OC(CO)C(O)C(O)C3O)cc2)ccc1O (stereo not given)	-2.54% [at 30.2 µM] (inactive)	
COC(=O)[C@@]1(C)CC[C@]2(C(=O)O[C@@H]3O[C@H](CO)[C@@H](O)[C@H](O)[C@H]3O)CC[C@]3(C)C(=CCC4[C@@]5(C)CC[C@H](O[C@@H]6O[C@H](C(=O)O)[C@@H](O)[C@H](O)[C@H]6O)C(C)(C)C5CC[C@]43C)[C@@H]2C1 (stereo not given in full)	2.93% [at 30.2 µM] (inactive)	
CCOC(=O)N1CCC(NCCNC(=O)c2ccccc2C)CC1	3.6% [at 114 µM] (inactive)	

Structure (SMILES)	activity change, negative = inhibition	Potency
CN(NC(=O)CC(=O)NN(C)C(=S)c1ccccc1)C(=S)c1ccccc1	-23.8% (inactive)	
CC1=C(C)C(=O)OC(C(C)(O)C2CCC3C4CC=C5CC(OC6OC(COC7OC(CO)C(O)C(O)C7O)C(O)C(O)C6O)CC(O)C5(C)C4CCC32C)C1 (stereo not given)	-5.35% [at 30.2 µM] (inactive)	
COc1cc(/C=C/C(=O)O[C@H]2[C@H](OC(=O)/C=C/c3cc(OC)c(O)c(OC)c3)O[C@H](CO[C@@H]3O[C@H](CO)[C@@H](O)[C@H](O)[C@H]3O)[C@@H](O)[C@@H]2O)ccc1O	1.99% [at 30.2 µM] (inactive)	
O=c1ccn([C@@H]2O[C@H](CO)[C@@H](O)[C@H]2O)c(=O)[nH]1	-2.23% [at 114 µM] (inactive)	
C[C@@H]1C/C=C/C=C\C=C\C=C\[C@H](O[C@@H]2O[C@H](C)[C@@H](O)[C@H](N)[C@@H]2O)C[C@@H]2O[C@](O)(C[C@@H](O)C[C@H]3O[C@@H]3/C=C/C(=O)O1)C[C@H](O)[C@H]2C(=O)O	1.59% [at 30.2 µM] (inactive)	
CC1CCC2(C(=O)OC3OC(COC4OC(CO)C(O)C(O)C4O)C(O)C(O)C3O)CCC3(C)C(=CCC4C5(C)CCC(O)C(C)(C(=O)O)C5CCC43C)C2C1(C)O (stereo not given)	2.95% [at 30.2 µM] (inactive)	
COCCCNCC1COc2ccccc2O1 (stereo not given)	0.556% [at 114 µM] (inactive)	
CCOc1ccc(-c2ccc(Cn3c(CC(C)(C)C(=O)O)c(SC(C)(C)C)c4cc(OCc5ccc(C)cn5)ccc43)cc2)cn1		inactive
CC(/C=C/C1(O)C(C)CC(O)CC1(C)C)OC1OC(CO)C(O)C(O)C1O (stereo not given)	-5.87% (inactive)	
C=CC1C(O[C@@H]2O[C@H](CO)[C@@H](O)[C@H](O)[C@H]2O)OC=C(C(=O)OC)C1CC(=O)O (stereo not given in full)	-2.29% (inactive)	
COc1ccc2c3c1O[C@H]1C[C@@H](O)C=C[C@@]31CCN(C)C2	-1.05% [at 114 µM] (inactive)	
Cn1c(=O)c2nc(/C=C/c3cccc(Cl)c3)n(C)c2n(C)c1=O	0.519% [at 228 µM] (inactive)	
c1ccc(Cc2ncc3c(n2)CCNCC3)cc1	-2.51% [at 114 µM] (inactive)	
CC(=O)O[C@H]1C[C@@H]2[C@]3(CC[C@]4(C)[C@@H](C5(C)CCC(C(C)(C)O)O5)[C@@H](O)C[C@@]24C)C[C@@]32CC[C@H](O[C@@H]3OC[C@@H](O)[C@H](O)[C@H]3O)C(C)(C)[C@H]12 (stereo not given in full)	0.913% [at 30.2 µM] (inactive)	
COc1cc([C@@H]2Oc3c(OC)cc(CCCO)cc3[C@@H]2CO[C@@H]2O[C@H](CO)[C@@H](O)[C@H](O)[C@H]2O)ccc1O	-1.63% (inactive)	
CN1C(=O)N[C@@H](Cc2c[nH]c3c(Cl)cccc23)C1=O	1.98% [at 114 µM] (inactive)	
COc1ccc(C)c2sc(NC(=O)c3ccncc3)nc12	1.1% [at 114 µM] (inactive)	
CC(=O)O[C@@H]1[C@H]2[C@@H](OC(=O)c3ccccc3)[C@@H](C)C[C@]2(O)[C@H](OC(C)=O)[C@@]2(C)[C@@H]3CC(C)(C)C(=O)[C@]3(OC(C)=O)C[C@@]12C	-5.2% [at 30.2 µM] (inactive)	
CC1=CC[C@]2(C(=O)O[C@@H]3O[C@H](CO[C@@H]4O[C@H](CO)[C@@H](O[C@@H]5O[C@@H](C)[C@H](O)[C@@H](O)[C@H]5O)[C@H](O)[C@H]4O)[C@@H](O)[C@H](O)[C@H]3O)CC[C@]3(C)C(CCC4[C@@]5(C)C[C@@H](O)[C@H](O)[C@@](C)(CO)C5CC[C@]43C)C2C1C (stereo not given in full)	-0.144% [at 30.2 µM] (inactive)	
N#CCc1ccc(O)cc1O[C@@H]1O[C@H](CO)[C@@H](O)[C@H](O)[C@H]1O	-1.69% (inactive)	

From PubChem BioAssay (NCATS)
